From PubChem BioAssay (NCATS)
Records with an inconclusive call do not appear. Active and inactive are the calls of the source. The call rests on the fitted dose curve; in most records, active means well fitted curve in the direction sought with a large enough effect; inconclusive means small, poorly fitted or top-dose-only effect, or another doubt; inactive means no such curve, though single readings can be large; an effect the other way counts as inactive or inconclusive.

What was measured:
[1] = test system: NIH3T3; experiment: qHTS assay to identify novel small-molecules to repurpose for Merkel cell carcinoma treatment (AID 1296009); details: MCC and control cell lines, CellTiter-Glo viability, 72 h; at 44.8 µM (top of the series) unless noted; further: nearly all actives have a fitted effect of over 60% in size
Summary of the method: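 Cells were incubated with compound for 72 hr at 37 degree celsius before CellTiter-Glo addition. Luminescence was normalized with no-cell wells as full cytotoxicity and DMSO as baseline.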

[2] = test system: C33A; experiment: Primary qHTS to identify gynecologic anti-cancer compounds using libraries of approved drugs and bioactive compounds (AID 1345084); details: Gynecologic cancer cell panel viability, ATPlite luminescence, 48 h; series mostly up to 57.5 µM; further: on the % scale 0 is the no-effect control and ±100 the full control effect; nearly all actives have a fitted effect of over 55% in size
Summary of the method: (§1)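 Cells, 1,000 per well, plated 16 h, then exposed 48 h at 37 C to compounds. Viability by ATPlite luminescence after 15 min at room temperature.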

[3] = test system: CAOV3; experiment: as above; details: Gynecologic cancer cell panel viability, ATPlite luminescence, 48 h; series mostly up to 57.5 µM
Summary of the method: as §1

[4] = test system: CASKI; experiment: as above; details: Gynecologic cancer cell panel viability, ATPlite luminescence, 48 h; series mostly up to 57.5 µM
Summary of the method: as §1

[5] = test system: Es-2; experiment: as above; details: Gynecologic cancer cell panel viability, ATPlite luminescence, 48 h; series mostly up to 57.5 µM
Summary of the method: as §1

[6] = test system: HeLa; experiment: as above; details: Gynecologic cancer cell panel viability, ATPlite luminescence, 48 h; series mostly up to 57.5 µM
Summary of the method: as §1

[7] = test system: Hek293T; experiment: as above; details: Gynecologic cancer cell panel viability, ATPlite luminescence, 48 h, control line for the selectivity index; series mostly up to 57.5 µM
Summary of the method: as §1

[8] = test system: JEG-3; experiment: as above; details: Gynecologic cancer cell panel viability, ATPlite luminescence, 48 h; series mostly up to 57.5 µM
Summary of the method: as §1

[9] = test system: OV90; experiment: as above; details: Gynecologic cancer cell panel viability, ATPlite luminescence, 48 h; series mostly up to 57.5 µM
Summary of the method: as §1

[10] = test system: PA-1; experiment: as above; details: Gynecologic cancer cell panel viability, ATPlite luminescence, 48 h; series mostly up to 57.5 µM
Summary of the method: as §1

[11] = test system: SKOV3; experiment: as above; details: Gynecologic cancer cell panel viability, ATPlite luminescence, 48 h; series mostly up to 57.5 µM
Summary of the method: as §1

[12] = test system: Tov-21-G; experiment: as above; details: Gynecologic cancer cell panel viability, ATPlite luminescence, 48 h; series mostly up to 57.5 µM
Summary of the method: as §1

[13] = test system: Tov112D; experiment: as above; details: Gynecologic cancer cell panel viability, ATPlite luminescence, 48 h; series mostly up to 57.5 µM
Summary of the method: as §1

C=CC(C)(O)CC/C=C(\C)C1CC=C(C)C(=O)O1 (centres undefined)
inactive: outcome [1] | Potency [2] | Potency [3] | outcome [4] | Potency [5] | Potency [6] | Potency [7] | Potency [8] | Potency [9] | Potency [10] | Potency [11] | Potency [12] | Potency [13]

CC1CC(O)/C=C/C(O)/C=C\C(=O)O1 (centres undefined)
inactive: outcome [1] inactive [at 92 µM] | Potency [2] | Potency [3] | outcome [4] | Potency [5] | Potency [6] | Potency [7] | Potency [8] | Potency [9] | Potency [10] | Potency [11] | Potency [12] | Potency [13]

CC1(C)CC[C@]2(C(=O)O[C@@H]3O[C@H](CO)[C@@H](O)[C@H](O)[C@H]3O)CC[C@]3(C)C(=CCC4[C@@]5(C)C[C@H](O)[C@H](O[C@@H]6OC[C@@H](O)[C@H](O)[C@H]6O)[C@@](C)(CO)C5CC[C@]43C)C2C1 (some centres undefined)
inactive: outcome [1] inactive [at 9.27 µM] | activity change, negative = cytotoxicity [2] 6.67% [at 11.6 µM] | activity change, negative = cytotoxicity [3] 10.5% [at 11.6 µM] | activity change, negative = cytotoxicity [4] 2.82% [at 11.6 µM] | activity change, negative = cytotoxicity [5] 1.33% [at 11.6 µM] | activity change, negative = cytotoxicity [6] 24.4% [at 11.6 µM] | activity change, negative = cytotoxicity [7] 12.6% [at 11.6 µM] | activity change, negative = cytotoxicity [8] 17% [at 11.6 µM] | activity change, negative = cytotoxicity [9] 6.42% [at 11.6 µM] | activity change, negative = cytotoxicity [10] 8.05% [at 11.6 µM] | activity change, negative = cytotoxicity [11] 21.5% [at 11.6 µM] | activity change, negative = cytotoxicity [12] -9.27% [at 11.6 µM] | activity change, negative = cytotoxicity [13] 3.56% [at 11.6 µM]

O=C(OCC1=C[C@@H](O)[C@@H]2C=CO[C@@H](O[C@@H]3O[C@H](CO)[C@@H](O)[C@H](O)[C@H]3O)[C@H]12)c1ccc(O)cc1
inactive: outcome [1] inactive [at 17.4 µM] | Potency [2] | Potency [3] | outcome [4] | Potency [5] | Potency [6] | Potency [7] | Potency [8] | Potency [9] | Potency [10] | Potency [11] | Potency [12] | Potency [13]

C=C(C(=O)O)[C@@H]1CC[C@H](C)[C@@H]2CC(=O)C(C)=C2C1
inactive: outcome [1] | Potency [2] | Potency [3] | outcome [4] | Potency [5] | Potency [6] | Potency [7] | Potency [8] | Potency [9] | Potency [10] | Potency [11] | Potency [12] | Potency [13]

Cc1cc(CNC(=O)c2cc(C(=O)NCc3ccc(F)c(C)c3)ncn2)ccc1F
inactive: outcome [1] | Potency [2] | Potency [3] | outcome [4] | Potency [5] | Potency [6] | Potency [7] | Potency [8] | Potency [9] | Potency [10] | Potency [11] | Potency [12] | Potency [13]

Fc1ccc(-c2c3cccc(C(F)(F)F)c3nn2Cc2ccc(F)cc2Cl)cc1
inactive: outcome [1] | Potency [2] | Potency [3] | outcome [4] | Potency [5] | Potency [6] | Potency [7] | Potency [8] | Potency [9] | Potency [10] | Potency [11] | Potency [12] | Potency [13]

C=C1CCC2C(C)(C)CC(O)CC2(C)C1CCC(C)CCOC(=O)CCC(=O)O (centres undefined)
inactive: outcome [1] inactive [at 17.4 µM] | Potency [2] | Potency [3] | outcome [4] | Potency [5] | Potency [6] | Potency [7] | Potency [8] | Potency [9] | Potency [10] | Potency [11] | Potency [12] | Potency [13]

C/C=C1/[C@H](O[C@@H]2O[C@H](CO)[C@@H](O)[C@H](O)[C@H]2O)OC=C(C(=O)OC)[C@H]1CC(=O)OCCc1ccc(O)c(O)c1
inactive: outcome [1] inactive [at 17.4 µM] | Potency [2] | Potency [3] | outcome [4] | Potency [5] | Potency [6] | Potency [7] | Potency [8] | Potency [9] | Potency [10] | Potency [11] | Potency [12] | Potency [13]

Cc1ccc(Cl)cc1N(CC(=O)Nc1c(F)cccc1F)S(C)(=O)=O
inactive: outcome [1] | Potency [2] | Potency [3] | outcome [4] | Potency [5] | Potency [6] | Potency [7] | Potency [8] | Potency [9] | Potency [10] | Potency [11] | Potency [12] | Potency [13]

O=C(O)CC/C=C\C[C@H]1CO[C@@H](c2ccccc2Cl)O[C@H]1c1ccccc1O
inactive: outcome [1] | Potency [2] | Potency [3] | outcome [4] | Potency [5] | Potency [6] | Potency [7] | Potency [8] | Potency [9] | Potency [10] | Potency [11] | Potency [12] | Potency [13]

CC1CC=C2C1CC1(O)C(=O)CC2(C)C1(C)CO (centres undefined)
inactive: outcome [1] | Potency [2] | Potency [3] | outcome [4] | Potency [5] | Potency [6] | Potency [7] | Potency [8] | Potency [9] | Potency [10] | Potency [11] | Potency [12] | Potency [13]

Cc1ccc2nc(NC(=O)CSc3nc4c(c(=O)n3-c3ccc(F)cc3)SCC4)sc2c1
inactive: outcome [1] | Potency [2] | Potency [3] | outcome [4] | Potency [5] | Potency [6] | Potency [7] | Potency [8] | Potency [9] | Potency [10] | Potency [11] | Potency [12] | Potency [13]
